Experiment [1] can be described thus: qHTS for Inhibitors of the Functional Ribonucleoprotein Complex (vRNP) of Lassa (LASV) Arenavirus: LASV Primary Screen - GLuc reporter signal (AID 1347082; calls by dose curve; tested in HEK293 reporter line; also: nearly all actives have a fitted effect of over 60% in size). A general note: Quantitative high-throughput screening tests each substance at several concentrations.
Experiment [2] can be described thus: qHTS for Inhibitors of the Functional Ribonucleoprotein Complex (vRNP) of Lassa (LASV) Arenavirus: Viability assay - alamar blue signal for LASV Primary Screen (AID 1347083; calls by dose curve; tested in HEK293 reporter line; also: nearly all actives have a fitted effect of over 80% in size).
A short description of experiment [3]: qHTS for Inhibitors of the Functional Ribonucleoprotein Complex (vRNP) of Lymphocytic Choriomeningitis Arenaviruses (LCMV): Viability assay - alamar blue signal for LCMV Primary Screen (AID 1347085; calls by dose curve; tested in HEK293 reporter line; also: nearly all actives have a fitted effect of over 80% in size).
Experiment [4] addresses Nucleoprotein (Lymphocytic choriomeningitis virus (strain Armstrong)) (UniProt P09992). Description: qHTS for Inhibitors of the Functional Ribonucleoprotein Complex (vRNP) of Lymphocytic Choriomeningitis Arenaviruses (LCMV): LCMV Primary Screen - GLuc reporter signal (AID 1347086). Also: nearly all actives have a fitted effect of over 70% in size.

30 molecules from PubChem BioAssay (NCATS) can be followed below.

Inconclusive results are not listed. Activity calls are given as the source filed them. Unless noted, calls follow the shape of the full dose curve.
Potency is read from the fitted curve at half-maximal effect.

Sequence of Nucleoprotein (Lymphocytic choriomeningitis virus (strain Armstrong)) (P09992 whole entry, looked up): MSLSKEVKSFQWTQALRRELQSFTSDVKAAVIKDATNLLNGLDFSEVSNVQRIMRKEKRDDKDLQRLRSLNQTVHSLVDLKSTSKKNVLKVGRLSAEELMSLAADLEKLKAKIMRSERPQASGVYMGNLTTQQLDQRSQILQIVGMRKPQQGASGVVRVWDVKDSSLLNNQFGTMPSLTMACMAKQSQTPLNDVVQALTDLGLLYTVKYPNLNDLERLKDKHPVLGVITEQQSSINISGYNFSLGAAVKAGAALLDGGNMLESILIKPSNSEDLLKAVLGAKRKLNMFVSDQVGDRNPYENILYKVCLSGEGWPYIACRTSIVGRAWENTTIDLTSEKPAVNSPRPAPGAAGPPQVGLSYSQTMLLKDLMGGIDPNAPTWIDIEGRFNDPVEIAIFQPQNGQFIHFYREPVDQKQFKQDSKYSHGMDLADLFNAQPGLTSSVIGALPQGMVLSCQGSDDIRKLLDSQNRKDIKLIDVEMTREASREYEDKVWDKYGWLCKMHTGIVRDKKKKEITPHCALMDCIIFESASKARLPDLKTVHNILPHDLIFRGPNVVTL

In the case of `COc1cc2c(O)c3c(c(-c4ccc5c(c4)OCO5)c2cc1OC)C(=O)OC3`, the Potency result in experiment [1], in experiment [2], in experiment [3] and in experiment [4] was “inactive” in each case.

Regarding `C=C1CC/C=C(\C)CC[C@@H]2[C@@H]1CC2(C)C`, the Potency result in experiment [1], in experiment [2], in experiment [3] and in experiment [4] was “inactive” throughout.

Turning to `C=C[C@]1(C)Cc2occ(C)c2C[C@H]1C(=C)C(=O)O`, the Potency result in experiment [1], in experiment [2], in experiment [3] and in experiment [4] was “inactive” in each case.

With `COc1ccc([C@@H](OC)[C@@]2(Cc3ccc(O)cc3)N=C(N)N(C)C2=O)cc1`, the Potency entry in experiment [1], in experiment [2], in experiment [3] and in experiment [4] was “inactive” in each case.

As for `CC12CCC3C(CCC4CC(O)CCC43C)C1CC(O)C2` (stereo not given), the Potency entry in experiment [1], in experiment [2], in experiment [3] and in experiment [4] was “inactive” throughout.

On to `CCOC(=O)/C=C/c1ccccc1`, for which the Potency result in experiment [1], in experiment [2], in experiment [3] and in experiment [4] was “inactive” throughout.

For `O=C(Nc1nnc(-c2ccco2)o1)c1cc(-c2ccccc2)nc2ccccc12`, the Potency result in experiment [1], in experiment [2], in experiment [3] and in experiment [4] was “inactive” in each case.

Turning to `CC1=C(O)C(=O)OC1C` (stereo not given), the Potency result in experiment [1], in experiment [2], in experiment [3] and in experiment [4] was “inactive” in each case.

As for `CC(C)=CCC/C(C)=C/CC/C(C)=C/COc1ccc2ccc(=O)oc2c1`, the Potency result in experiment [1], in experiment [2], in experiment [3] and in experiment [4] was “inactive” throughout.

Regarding `CCC(C)SSC(C)CC` (stereo not given), the Potency entry in experiment [1], in experiment [2], in experiment [3] and in experiment [4] was “inactive” in each case.

In the case of `Nc1ncnc2c1ncn2[C@@H]1O[C@H](COP(=O)(O)OP(=O)(O)OC[C@H]2OC(O)[C@H](O)[C@@H]2O)[C@@H](O)[C@H]1O` (stereo not given in full), the Potency result in experiment [1], in experiment [2], in experiment [3] and in experiment [4] was “inactive” each time.

As to `CC(C)=CCCC(C)CC(=O)O` (stereo not given), the Potency entry in experiment [1], in experiment [2], in experiment [3] and in experiment [4] was “inactive” each time.

For the molecule `COc1cc2oc(=O)ccc2c(OC)c1CC(O)C(C)(C)O` (stereo not given), the Potency result in experiment [1], in experiment [2], in experiment [3] and in experiment [4] was “inactive” in each case.

As to `COC(/C=C(\C)CCC=C(C)C)OC`, the Potency entry in experiment [1], in experiment [2], in experiment [3] and in experiment [4] was “inactive” in each case.

For `C=C(C)C(O)Cc1c(OC)ccc(C(=O)/C=C/c2ccc(O)cc2)c1O` (stereo not given), the Potency entry in experiment [1], in experiment [2], in experiment [3] and in experiment [4] was “inactive” throughout.

For `CCCCCCCCCCCCCC[C@@H](O)[C@@H](O)[C@@H](N)CO`, the Potency entry in experiment [1], in experiment [2], in experiment [3] and in experiment [4] was “inactive” throughout.

As for `Nc1[nH]c(=O)nc2c1ncn2C1OC(CO)C(O)C1O` (stereo not given), the Potency result in experiment [1], in experiment [2], in experiment [3] and in experiment [4] was “inactive” in each case.

On to `COc1ccc2c(c1)c(=O)cc(-c1ccccc1)n2C`, for which the Potency result in experiment [1], in experiment [2], in experiment [3] and in experiment [4] was “inactive” throughout.

For `N#CC(c1ccc(O)cc1)N1CCCCC1` (stereo not given), the Potency result in experiment [1], in experiment [2], in experiment [3] and in experiment [4] was “inactive” throughout.

Regarding `C/C=C1/CN2C3CC1C(CO)(C(=O)OC)C2Cc1c3n(C)c2ccccc12` (stereo not given), the Potency entry in experiment [1], in experiment [2], in experiment [3] and in experiment [4] was “inactive” each time.

Turning to `C[C@@H]1C(=O)O[C@H]2[C@H]1CC[C@@]1(C)C(=O)C=C[C@@](C)(O)[C@H]21`, the Potency entry in experiment [1], in experiment [2], in experiment [3] and in experiment [4] was “inactive” each time.

In the case of `COc1cc2c(c(OC)c1CC=C(C)C)C[C@H](c1ccc(O)cc1O)CO2`, the Potency result in experiment [1], in experiment [2], in experiment [3] and in experiment [4] was “inactive” throughout.

For the molecule `CCc1cnn2c(NCc3ccc[n+]([O-])c3)cc(N3CCCC[C@@H]3CCO)nc12`, the Potency in experiment [1] is 109 nM (active); in experiment [2] it was 38.5 nM (active); in experiment [3] it was 38.5 nM (active); in experiment [4], 48.5 nM (active).

On to `CC[C@H]1OC(=O)[C@H](C)[C@@H](O[C@H]2C[C@@](C)(OC)[C@@H](O)[C@H](C)O2)[C@H](C)[C@@H](O[C@@H]2O[C@@H](C)C[C@H](N(C)C)[C@@H]2O)[C@](C)(O)C[C@@H](C)C(=O)[C@H](C)[C@@H](O)[C@]1(C)O`, for which the Potency result in experiment [1], in experiment [2], in experiment [3] and in experiment [4] was “inactive” throughout.

As for `CN1CCCC1`, the Potency result in experiment [1], in experiment [2], in experiment [3] and in experiment [4] was “inactive” each time.

Turning to `CC(C)=CCC/C(C)=C/Cc1c(O)ccc(C(=O)/C=C/c2ccc(O)cc2)c1O`, the Potency result in experiment [1], in experiment [2], in experiment [3] and in experiment [4] was “inactive” in each case.

On to `C=CC[C@]12C[C@@H](OC)C(=O)C=C1O[C@@H](c1ccc(OC)c(OC)c1)[C@H]2C`, for which the Potency entry in experiment [1], in experiment [2], in experiment [3] and in experiment [4] was “inactive” throughout.

On to `Cc1c(O)c2ccccc2oc1=O`, for which the Potency result in experiment [1], in experiment [2], in experiment [3] and in experiment [4] was “inactive” throughout.

`CCCCCCCCCCCC(=O)OCC`: the Potency result in experiment [1], in experiment [2], in experiment [3] and in experiment [4] was “inactive” throughout.

Consider `COc1c2ccc(OCC/C(C)=C/C(=O)C=C(C)C)cc2nc2occc12`, for which the Potency result in experiment [1], in experiment [2], in experiment [3] and in experiment [4] was “inactive” each time.
